# Measured values published in publication PMC7862700, “An all-to-all approach to the identification of sequence-specific readers for epigenetic DNA modifications on cytosine”.
# Assays:
# Assay in all cases: DAPPL (digital affinity profiling via proximity ligation, sequencing); 10 mM Tris-HCl pH 7.5, 50 mM NaCl, 1 mM DTT, 4% glycerol, room temperature, 30 min; GST-TFs on glutathione beads, 16-mer random dsDNA library, 0.1% formaldehyde crosslink after washing; high values mean tight binding
# [1] = molecular target: T1, FLI1 (Homo sapiens, UniProt Q01543 1-452); settings: protein: recombinant; tags: N-terminal GST; dsDNA, one strand shown
# T1 sequence: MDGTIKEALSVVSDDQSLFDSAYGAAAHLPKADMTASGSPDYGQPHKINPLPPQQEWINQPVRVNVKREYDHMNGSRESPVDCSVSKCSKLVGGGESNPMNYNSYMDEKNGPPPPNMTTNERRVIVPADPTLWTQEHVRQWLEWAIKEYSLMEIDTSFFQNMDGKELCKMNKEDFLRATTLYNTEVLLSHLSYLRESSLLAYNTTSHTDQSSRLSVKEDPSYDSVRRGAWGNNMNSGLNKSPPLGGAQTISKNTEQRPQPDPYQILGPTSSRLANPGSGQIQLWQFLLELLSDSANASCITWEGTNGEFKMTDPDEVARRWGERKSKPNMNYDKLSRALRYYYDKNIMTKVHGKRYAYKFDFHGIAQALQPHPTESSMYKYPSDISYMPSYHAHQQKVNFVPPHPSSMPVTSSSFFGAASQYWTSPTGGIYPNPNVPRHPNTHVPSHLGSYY
# In short: (§1)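 GST fusions of human transcription factors were expressed in yeast and captured with glutathione beads. Once given DNA barcodes and pooled alongside a tag-only sample, they were incubated for 30 min at room temperature with 200 nmole of a random double-stranded 16-mer DNA library in Tris/NaCl/DTT/glycerol buffer, then washed, crosslinked (0.1% formaldehyde), proximity-ligated, PCR-amplified and sequenced on an Illumina NextSeq500. The binding signal of each hexamer is its read frequency for a factor divided by its frequency for the tag-only sample.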
# [2] = molecular target: T2, ELK1 (Homo sapiens, UniProt P19419 1-428); settings: protein: recombinant; tags: N-terminal GST; dsDNA, one strand shown
# T2 sequence: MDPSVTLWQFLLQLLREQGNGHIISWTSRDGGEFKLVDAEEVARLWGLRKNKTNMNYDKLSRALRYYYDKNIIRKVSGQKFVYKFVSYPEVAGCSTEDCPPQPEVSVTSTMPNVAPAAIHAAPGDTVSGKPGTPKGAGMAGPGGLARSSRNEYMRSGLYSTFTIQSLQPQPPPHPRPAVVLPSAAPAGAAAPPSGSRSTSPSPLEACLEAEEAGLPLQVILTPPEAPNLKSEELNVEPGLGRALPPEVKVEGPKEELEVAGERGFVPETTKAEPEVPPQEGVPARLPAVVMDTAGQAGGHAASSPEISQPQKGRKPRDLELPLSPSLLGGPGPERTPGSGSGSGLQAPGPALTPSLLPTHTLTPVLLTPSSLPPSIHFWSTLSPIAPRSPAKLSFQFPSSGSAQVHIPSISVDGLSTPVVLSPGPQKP
# In short: as §1
# [3] = molecular target: T3, GABPA (Homo sapiens, UniProt Q06546 1-454); settings: protein: recombinant; tags: N-terminal GST; dsDNA, one strand shown
# T3 sequence: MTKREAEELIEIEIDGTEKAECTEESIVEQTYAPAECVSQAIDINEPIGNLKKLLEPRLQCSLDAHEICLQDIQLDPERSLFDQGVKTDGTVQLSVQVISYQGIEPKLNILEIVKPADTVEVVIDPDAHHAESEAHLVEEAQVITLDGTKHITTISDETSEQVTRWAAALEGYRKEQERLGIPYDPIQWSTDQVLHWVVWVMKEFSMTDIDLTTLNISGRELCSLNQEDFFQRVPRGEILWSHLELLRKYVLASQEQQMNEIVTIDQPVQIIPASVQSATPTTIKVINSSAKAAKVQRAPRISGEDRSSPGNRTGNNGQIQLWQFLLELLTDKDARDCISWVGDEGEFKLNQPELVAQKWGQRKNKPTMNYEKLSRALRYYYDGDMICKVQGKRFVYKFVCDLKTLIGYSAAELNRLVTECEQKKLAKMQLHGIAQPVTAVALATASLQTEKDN
# In short: as §1
# [4] = molecular target: T4, ERG (Homo sapiens, UniProt P11308 1-479); settings: protein: recombinant; tags: N-terminal GST; dsDNA, one strand shown
# T4 sequence: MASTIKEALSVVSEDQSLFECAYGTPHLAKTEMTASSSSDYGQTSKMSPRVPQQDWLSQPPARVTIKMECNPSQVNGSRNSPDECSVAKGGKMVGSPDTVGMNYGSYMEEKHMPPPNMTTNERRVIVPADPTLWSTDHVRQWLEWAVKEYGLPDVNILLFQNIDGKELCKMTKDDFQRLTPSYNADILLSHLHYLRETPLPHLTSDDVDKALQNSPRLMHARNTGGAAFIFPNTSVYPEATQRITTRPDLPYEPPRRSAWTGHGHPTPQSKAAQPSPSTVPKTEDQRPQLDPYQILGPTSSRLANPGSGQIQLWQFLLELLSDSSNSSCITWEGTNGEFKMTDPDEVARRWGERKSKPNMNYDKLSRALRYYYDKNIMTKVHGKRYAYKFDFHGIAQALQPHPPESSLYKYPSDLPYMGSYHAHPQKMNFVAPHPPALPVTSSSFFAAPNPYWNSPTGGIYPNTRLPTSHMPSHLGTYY
# In short: as §1
# [5] = molecular target: ELF1 (Homo sapiens, UniProt P32519 1-619); settings: protein: recombinant; tags: N-terminal GST; dsDNA, one strand shown
# Chain of ELF1 (P32519 whole entry): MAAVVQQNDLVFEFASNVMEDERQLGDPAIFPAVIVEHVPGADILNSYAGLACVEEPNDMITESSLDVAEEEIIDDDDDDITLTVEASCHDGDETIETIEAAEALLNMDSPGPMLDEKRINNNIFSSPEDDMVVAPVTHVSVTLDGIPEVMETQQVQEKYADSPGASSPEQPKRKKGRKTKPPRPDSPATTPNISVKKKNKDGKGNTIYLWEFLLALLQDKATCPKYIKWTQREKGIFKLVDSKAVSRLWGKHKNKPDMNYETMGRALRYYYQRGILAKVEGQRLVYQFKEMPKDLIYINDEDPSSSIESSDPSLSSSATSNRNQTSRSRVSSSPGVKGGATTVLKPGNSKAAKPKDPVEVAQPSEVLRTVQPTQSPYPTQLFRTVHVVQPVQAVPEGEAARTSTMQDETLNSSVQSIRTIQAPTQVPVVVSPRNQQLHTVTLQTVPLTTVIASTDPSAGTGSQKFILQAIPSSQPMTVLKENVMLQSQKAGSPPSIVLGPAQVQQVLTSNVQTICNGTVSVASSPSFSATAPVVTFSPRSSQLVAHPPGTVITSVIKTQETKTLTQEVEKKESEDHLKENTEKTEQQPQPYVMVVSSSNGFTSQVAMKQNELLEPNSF
# In short: as §1
# [6] = molecular target: T5, EHF (Homo sapiens, UniProt Q9NZC4 1-300); settings: protein: recombinant; tags: N-terminal GST; dsDNA, one strand shown
# T5 sequence: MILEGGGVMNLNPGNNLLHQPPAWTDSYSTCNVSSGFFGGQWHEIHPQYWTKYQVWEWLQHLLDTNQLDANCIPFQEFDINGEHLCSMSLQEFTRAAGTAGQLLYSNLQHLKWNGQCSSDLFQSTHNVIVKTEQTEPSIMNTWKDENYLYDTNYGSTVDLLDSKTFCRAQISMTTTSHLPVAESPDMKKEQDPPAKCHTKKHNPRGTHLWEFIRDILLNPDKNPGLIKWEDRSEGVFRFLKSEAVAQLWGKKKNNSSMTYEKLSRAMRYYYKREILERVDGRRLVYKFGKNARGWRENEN
# In short: as §1
# [7] = molecular target: SPI1 (Homo sapiens, UniProt P17947 1-270); settings: protein: recombinant; tags: N-terminal GST; dsDNA, one strand shown
# In short: as §1
# [8] = molecular target: SPIB (Homo sapiens, UniProt Q01892 1-262); settings: protein: recombinant; tags: N-terminal GST; dsDNA, one strand shown
# Chain of SPIB (Q01892 whole entry): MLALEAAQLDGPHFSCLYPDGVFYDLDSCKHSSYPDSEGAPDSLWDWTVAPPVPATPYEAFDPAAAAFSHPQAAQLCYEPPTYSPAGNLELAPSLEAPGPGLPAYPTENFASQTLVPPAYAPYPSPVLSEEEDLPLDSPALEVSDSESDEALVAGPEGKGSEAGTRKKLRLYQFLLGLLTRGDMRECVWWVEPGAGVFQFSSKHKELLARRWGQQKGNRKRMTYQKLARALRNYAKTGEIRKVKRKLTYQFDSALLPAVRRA
# In short: as §1
# [9] = molecular target: T6, ELK3 (Homo sapiens, UniProt P41970 1-407); settings: protein: recombinant; tags: N-terminal GST; dsDNA, one strand shown
# T6 sequence: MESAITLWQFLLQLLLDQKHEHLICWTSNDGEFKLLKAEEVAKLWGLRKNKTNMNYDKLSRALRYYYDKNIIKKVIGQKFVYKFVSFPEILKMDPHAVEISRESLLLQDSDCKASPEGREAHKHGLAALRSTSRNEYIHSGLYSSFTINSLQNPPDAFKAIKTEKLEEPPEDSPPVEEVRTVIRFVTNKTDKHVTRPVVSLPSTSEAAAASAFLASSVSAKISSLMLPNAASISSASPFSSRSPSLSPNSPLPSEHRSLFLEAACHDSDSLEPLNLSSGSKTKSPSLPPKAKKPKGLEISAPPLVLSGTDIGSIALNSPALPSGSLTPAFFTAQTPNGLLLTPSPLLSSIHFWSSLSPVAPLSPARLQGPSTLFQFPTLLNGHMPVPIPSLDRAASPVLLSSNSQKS
# In short: as §1
# [10] = molecular target: T7, FEV (Homo sapiens, UniProt Q99581 1-238); settings: protein: recombinant; tags: N-terminal GST; dsDNA, one strand shown
# T7 sequence: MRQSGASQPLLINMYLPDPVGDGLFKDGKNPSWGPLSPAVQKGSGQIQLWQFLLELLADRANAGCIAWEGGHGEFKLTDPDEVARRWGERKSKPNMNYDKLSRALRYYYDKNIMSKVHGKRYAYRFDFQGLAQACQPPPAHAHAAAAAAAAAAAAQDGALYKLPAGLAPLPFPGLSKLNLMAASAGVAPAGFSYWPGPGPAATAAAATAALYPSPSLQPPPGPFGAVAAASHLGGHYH
# In short: as §1
# [11] = molecular target: ETV5 (Homo sapiens, UniProt P41161 1-510); settings: protein: recombinant; tags: N-terminal GST; dsDNA, one strand shown
# Chain of ETV5 (P41161 whole entry): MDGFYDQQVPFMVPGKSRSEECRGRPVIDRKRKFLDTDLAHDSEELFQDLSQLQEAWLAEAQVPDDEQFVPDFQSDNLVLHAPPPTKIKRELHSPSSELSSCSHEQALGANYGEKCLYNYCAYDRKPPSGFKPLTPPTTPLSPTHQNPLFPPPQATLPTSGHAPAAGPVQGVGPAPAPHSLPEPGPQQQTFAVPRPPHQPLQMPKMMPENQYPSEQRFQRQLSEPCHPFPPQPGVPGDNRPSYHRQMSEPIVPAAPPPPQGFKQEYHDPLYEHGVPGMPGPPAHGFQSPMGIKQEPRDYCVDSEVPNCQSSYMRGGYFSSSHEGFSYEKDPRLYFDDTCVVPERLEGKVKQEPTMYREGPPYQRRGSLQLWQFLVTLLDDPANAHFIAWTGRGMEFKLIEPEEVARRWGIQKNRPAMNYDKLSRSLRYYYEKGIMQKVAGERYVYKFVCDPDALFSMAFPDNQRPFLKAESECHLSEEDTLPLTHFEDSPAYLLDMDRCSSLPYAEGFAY
# In short: as §1
# [12] = molecular target: HSF1 (Homo sapiens, UniProt Q00613 1-529); settings: protein: recombinant; tags: N-terminal GST; chain copies: 3; dsDNA, one strand shown
# Chain of HSF1 (Q00613 whole entry): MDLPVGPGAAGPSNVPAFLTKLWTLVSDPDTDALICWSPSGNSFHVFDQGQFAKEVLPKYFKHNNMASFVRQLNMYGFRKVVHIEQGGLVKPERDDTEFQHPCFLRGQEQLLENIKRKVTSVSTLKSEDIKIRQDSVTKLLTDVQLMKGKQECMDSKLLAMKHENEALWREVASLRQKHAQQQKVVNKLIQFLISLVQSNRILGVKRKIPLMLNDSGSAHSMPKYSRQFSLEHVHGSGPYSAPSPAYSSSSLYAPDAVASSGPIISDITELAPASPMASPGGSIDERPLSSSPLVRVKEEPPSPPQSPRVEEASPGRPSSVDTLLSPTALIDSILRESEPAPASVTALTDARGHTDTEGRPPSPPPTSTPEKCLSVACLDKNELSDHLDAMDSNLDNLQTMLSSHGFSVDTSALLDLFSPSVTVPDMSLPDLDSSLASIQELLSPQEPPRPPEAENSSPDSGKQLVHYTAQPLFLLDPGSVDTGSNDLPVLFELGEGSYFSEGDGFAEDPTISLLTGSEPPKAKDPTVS
# In short: as §1
# [13] = molecular target: T8, SPIC (Homo sapiens, UniProt Q8N5J4 1-248); settings: protein: recombinant; tags: N-terminal GST; dsDNA, one strand shown
# T8 sequence: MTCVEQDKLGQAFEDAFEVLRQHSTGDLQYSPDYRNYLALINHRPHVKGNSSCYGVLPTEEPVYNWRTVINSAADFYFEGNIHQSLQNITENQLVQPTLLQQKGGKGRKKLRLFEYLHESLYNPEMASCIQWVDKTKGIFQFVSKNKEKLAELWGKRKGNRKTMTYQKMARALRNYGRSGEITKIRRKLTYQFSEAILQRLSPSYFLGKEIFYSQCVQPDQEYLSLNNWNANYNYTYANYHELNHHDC
# In short: as §1
# [14] = molecular target: ELF4 (Homo sapiens, UniProt Q99607 1-663); settings: protein: recombinant; tags: N-terminal GST; dsDNA, one strand shown
# Chain of ELF4 (Q99607 whole entry): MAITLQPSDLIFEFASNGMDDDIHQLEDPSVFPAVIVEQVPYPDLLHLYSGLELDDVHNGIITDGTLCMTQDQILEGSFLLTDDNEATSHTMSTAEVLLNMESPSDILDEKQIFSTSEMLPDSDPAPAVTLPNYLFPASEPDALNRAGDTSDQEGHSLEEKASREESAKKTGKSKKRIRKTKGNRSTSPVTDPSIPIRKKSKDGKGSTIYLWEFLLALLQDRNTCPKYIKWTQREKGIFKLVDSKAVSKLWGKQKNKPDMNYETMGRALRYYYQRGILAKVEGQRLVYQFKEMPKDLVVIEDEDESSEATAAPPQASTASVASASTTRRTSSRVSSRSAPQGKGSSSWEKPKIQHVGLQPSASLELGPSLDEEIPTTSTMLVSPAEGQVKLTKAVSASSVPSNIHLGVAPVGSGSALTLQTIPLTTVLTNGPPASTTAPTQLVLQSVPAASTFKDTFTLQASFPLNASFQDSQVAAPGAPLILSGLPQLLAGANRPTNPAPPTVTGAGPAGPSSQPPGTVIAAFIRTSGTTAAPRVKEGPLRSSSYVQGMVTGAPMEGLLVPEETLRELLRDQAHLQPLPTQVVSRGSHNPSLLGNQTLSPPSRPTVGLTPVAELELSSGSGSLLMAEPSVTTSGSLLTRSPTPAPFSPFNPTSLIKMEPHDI
# In short: as §1
# [15] = molecular target: T9, ELK4 (Homo sapiens, UniProt P28324-2 1-405); settings: protein: recombinant; tags: N-terminal GST; dsDNA, one strand shown
# T9 sequence: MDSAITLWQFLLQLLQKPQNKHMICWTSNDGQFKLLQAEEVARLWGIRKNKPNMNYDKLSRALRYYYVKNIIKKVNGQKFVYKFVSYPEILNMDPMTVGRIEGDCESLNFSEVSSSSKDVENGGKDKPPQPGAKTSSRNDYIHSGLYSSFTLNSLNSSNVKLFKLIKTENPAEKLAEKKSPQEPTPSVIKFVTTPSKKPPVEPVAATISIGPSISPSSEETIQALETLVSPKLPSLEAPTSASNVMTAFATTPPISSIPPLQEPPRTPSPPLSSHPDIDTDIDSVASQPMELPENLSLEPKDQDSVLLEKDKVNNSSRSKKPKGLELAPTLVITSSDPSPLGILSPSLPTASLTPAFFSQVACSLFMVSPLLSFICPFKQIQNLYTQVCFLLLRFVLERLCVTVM
# In short: as §1
# [16] = molecular target: T10, ETV2 (Homo sapiens, UniProt O00321 1-342); settings: protein: recombinant; tags: N-terminal GST; dsDNA, one strand shown
# T10 sequence: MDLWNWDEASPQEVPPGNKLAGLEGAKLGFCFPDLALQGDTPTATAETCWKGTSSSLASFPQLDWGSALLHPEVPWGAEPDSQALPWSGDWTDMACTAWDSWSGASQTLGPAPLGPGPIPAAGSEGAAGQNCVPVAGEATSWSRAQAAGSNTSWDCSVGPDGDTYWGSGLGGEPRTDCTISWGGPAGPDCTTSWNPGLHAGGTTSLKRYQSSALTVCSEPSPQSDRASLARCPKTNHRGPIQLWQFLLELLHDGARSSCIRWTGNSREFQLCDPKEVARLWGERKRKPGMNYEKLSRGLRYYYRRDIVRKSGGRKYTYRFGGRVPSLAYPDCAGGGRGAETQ
# In short: as §1
# [17] = molecular target: T11, ELF3 (Homo sapiens, UniProt P78545 1-371); settings: protein: recombinant; tags: N-terminal GST; dsDNA, one strand shown
# T11 sequence: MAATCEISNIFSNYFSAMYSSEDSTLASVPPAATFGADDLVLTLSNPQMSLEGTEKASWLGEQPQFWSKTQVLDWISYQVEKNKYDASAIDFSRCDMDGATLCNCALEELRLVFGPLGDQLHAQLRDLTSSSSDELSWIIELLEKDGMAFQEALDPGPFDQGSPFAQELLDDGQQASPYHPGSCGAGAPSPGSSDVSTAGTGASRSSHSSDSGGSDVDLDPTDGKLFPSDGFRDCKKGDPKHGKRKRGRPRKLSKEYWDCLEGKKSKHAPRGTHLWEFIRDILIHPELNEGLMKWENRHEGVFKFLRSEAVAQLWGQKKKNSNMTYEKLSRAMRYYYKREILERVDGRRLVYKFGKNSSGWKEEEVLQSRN
# In short: as §1
# [18] = molecular target: CRX (Homo sapiens, UniProt O43186 1-299); settings: protein: recombinant; tags: N-terminal GST; dsDNA, one strand shown
# Chain of CRX (O43186 whole entry): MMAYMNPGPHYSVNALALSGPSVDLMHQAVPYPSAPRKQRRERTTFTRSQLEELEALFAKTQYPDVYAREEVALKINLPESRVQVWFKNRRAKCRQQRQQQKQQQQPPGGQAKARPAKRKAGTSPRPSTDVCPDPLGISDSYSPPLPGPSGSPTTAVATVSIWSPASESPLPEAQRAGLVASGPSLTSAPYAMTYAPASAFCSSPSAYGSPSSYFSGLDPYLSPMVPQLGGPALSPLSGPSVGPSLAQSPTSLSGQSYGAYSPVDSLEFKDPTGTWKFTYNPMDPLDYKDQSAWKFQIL
# In short: as §1
# [19] = molecular target: ETV1 (Homo sapiens, UniProt P50549 1-477); settings: protein: recombinant; tags: N-terminal GST; dsDNA, one strand shown
# Chain of ETV1 (P50549 whole entry): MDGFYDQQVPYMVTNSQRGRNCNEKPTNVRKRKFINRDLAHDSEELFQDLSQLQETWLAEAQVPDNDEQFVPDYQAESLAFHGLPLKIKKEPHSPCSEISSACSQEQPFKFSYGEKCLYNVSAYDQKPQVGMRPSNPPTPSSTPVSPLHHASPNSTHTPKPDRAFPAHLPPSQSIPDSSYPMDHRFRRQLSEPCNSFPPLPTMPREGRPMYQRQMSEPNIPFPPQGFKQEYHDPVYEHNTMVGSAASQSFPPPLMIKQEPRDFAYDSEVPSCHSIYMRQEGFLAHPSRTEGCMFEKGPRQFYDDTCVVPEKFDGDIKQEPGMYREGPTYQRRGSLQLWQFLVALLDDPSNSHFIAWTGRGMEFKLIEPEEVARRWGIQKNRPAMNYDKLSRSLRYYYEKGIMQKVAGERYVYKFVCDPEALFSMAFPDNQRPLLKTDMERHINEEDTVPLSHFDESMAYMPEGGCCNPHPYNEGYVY
# In short: as §1
sequence,measurement,setting,value
CGTCTC,binding signal,[1],"1.41 fold enrichment (6-mer frequency, TF over GST control)"
same,binding signal,[2],"1.36 fold enrichment (6-mer frequency, TF over GST control)"
same,binding signal,[3],"1.49 fold enrichment (6-mer frequency, TF over GST control)"
same,binding signal,[4],"1.31 fold enrichment (6-mer frequency, TF over GST control)"
same,binding signal,[5],"1.53 fold enrichment (6-mer frequency, TF over GST control)"
same,binding signal,[6],"1.41 fold enrichment (6-mer frequency, TF over GST control)"
same,binding signal,[7],"1.36 fold enrichment (6-mer frequency, TF over GST control)"
same,binding signal,[8],"1.61 fold enrichment (6-mer frequency, TF over GST control)"
same,binding signal,[9],"1.63 fold enrichment (6-mer frequency, TF over GST control)"
same,binding signal,[10],"1.46 fold enrichment (6-mer frequency, TF over GST control)"
same,binding signal,[11],"1.46 fold enrichment (6-mer frequency, TF over GST control)"
same,binding signal,[12],"1.42 fold enrichment (6-mer frequency, TF over GST control)"
same,binding signal,[13],"1.47 fold enrichment (6-mer frequency, TF over GST control)"
same,binding signal,[14],"1.55 fold enrichment (6-mer frequency, TF over GST control)"
same,binding signal,[15],"1.49 fold enrichment (6-mer frequency, TF over GST control)"
same,binding signal,[16],"1.27 fold enrichment (6-mer frequency, TF over GST control)"
same,binding signal,[17],"1.46 fold enrichment (6-mer frequency, TF over GST control)"
same,binding signal,[18],"1.18 fold enrichment (6-mer frequency, TF over GST control)"
same,binding signal,[19],"1.43 fold enrichment (6-mer frequency, TF over GST control)"
